Rows were chosen to be rich in hits. Some 19% of all compounds tested hit in one or more screens of this group.
RORgamma inh = ROR gamma (mouse) transcription inhibition. Drosophila S2 Gal4-RORgamma UAS-luciferase reporter, 20 h. Potency, µM (doses to about 53.6 µM), for the others: at the highest dose activity change, negative = inhibition, usual class: inhibitors. 310,000 compounds, 5.4% hits. AID 2551; note: nearly all actives have a fitted effect of over 60% in size
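Drosophila S2 cells stably expressing Gal4-DBD/mouse RORγ fusion under metallothionein promoter plus UAS-luciferase; compound 1 h, then 700 uM CuSO4 induction for 20 h at ambient temperature; inhibition read as reduced luminescence.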
TDP1 cell noCPT = qHTS for Inhibitors of human tyrosyl-DNA phosphodiesterase 1 (TDP1): qHTS in cells in absence of CPT. DT40 Tdp1-/- hTDP1 cells, no CPT, ATP luminescence, 48 h. Potency, µM (top dose mostly 46.2 µM), inactives show at the highest dose activity change, negative = growth inhibition, hits mostly inhibitors. 420,000 compounds, 15% hits; note: nearly all actives have a fitted effect of over 55% in size
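No-CPT arm: Tdp1-/-;hTDP1 DT40 cells (400/well) plus compounds, incubated ≥48 hr at 37 °C. Readout CellTiter-Glo luminescence.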
TDP1 inh = TDP1 (human) enzyme inhibition | recombinant TDP1, AlphaScreen DNA substrate cleavage | Potency, µM (series often up to 130 µM), without a hit: at the top dose activity change, negative = inhibition, actives largely listed as inhibitors | 350,000 compounds, 0.28% hits; note: nearly all actives have a fitted effect of over 40% in size
Target sequence (Q9NUW8 whole entry, looked up): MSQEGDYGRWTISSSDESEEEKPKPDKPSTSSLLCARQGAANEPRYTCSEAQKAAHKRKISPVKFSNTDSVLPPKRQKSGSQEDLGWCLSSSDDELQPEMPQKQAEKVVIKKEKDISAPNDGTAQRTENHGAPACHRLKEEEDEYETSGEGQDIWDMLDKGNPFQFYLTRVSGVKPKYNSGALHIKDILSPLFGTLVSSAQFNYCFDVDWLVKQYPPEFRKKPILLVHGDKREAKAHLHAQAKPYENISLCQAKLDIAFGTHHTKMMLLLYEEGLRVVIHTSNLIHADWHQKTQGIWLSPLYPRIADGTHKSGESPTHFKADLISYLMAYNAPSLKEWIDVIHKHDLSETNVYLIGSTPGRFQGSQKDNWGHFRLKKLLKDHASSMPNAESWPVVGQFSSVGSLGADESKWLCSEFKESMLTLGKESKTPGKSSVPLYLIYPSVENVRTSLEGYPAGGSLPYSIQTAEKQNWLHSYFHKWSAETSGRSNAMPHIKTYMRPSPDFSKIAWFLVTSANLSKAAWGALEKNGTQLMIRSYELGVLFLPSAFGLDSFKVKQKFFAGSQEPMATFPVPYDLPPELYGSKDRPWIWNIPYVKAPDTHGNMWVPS
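Tdp1 1 nM final; 15 min RT w/ cpd; substrate 15 nM, 5 min; beads 10 ug/ml, 10 min; AlphaScreen read. Neg ctrl: no enzyme.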
TDP1 cell CPT = growth inhibition of DT40 Tdp1-/-;hTDP1 cells with camptothecin (screen for TDP1 inhibitors) | chicken DT40 Tdp1-/-;hTDP1 cells + 20 nM CPT, ATP luminescence, 48 h | Potency, µM (titrated, usually from 46.2 µM), for inactives: at the highest dose activity change, negative = growth inhibition, hits mostly inhibitors | 420,000 compounds, 12% hits | AID 686979; note: nearly all actives have a fitted effect of over 55% in size
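Chicken DT40 Tdp1-/- cells complemented with human TDP1, 400 cells/well, exposed to compounds plus 20 nM camptothecin for at least 48 h at 37 C; viability read as ATP content by CellTiter-Glo luminescence.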
VP16 counter = inhibits Gal4-VP16 luciferase reporter, ROR gamma counter-screen; Drosophila S2 Gal4-VP16 UAS-luciferase, luminescence, 20 h; Potency, µM (series often up to 53.6 µM), for inactives: top-dose activity, negative = inhibition, actives largely listed as inhibitors; 310,000 compounds, 3.5% hits;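 note: Gal4-VP16 expression switched on by copper sulfate through the metallothionein promoter; nearly all actives have a fitted effect of over 50% in size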
* marks the source's active call; other numbers are inactive results. Calls come from the whole dose curve; as a rule, active = well fitted curve in the direction sought with a large enough effect; inconclusive = small, poorly fitted or top-dose-only effect, or another doubt; inactive = no such curve, though single readings can be large; an effect the other way counts as inactive or inconclusive. % is set by controls: 0 for no effect and ±100 for the full control effect; potency is the fitted concentration of half-maximal effect.

CC(C)(C)c1ccc(OCC(O)CSc2ncn[nH]2)cc1 (configuration not stated) was read as RORgamma inh 10µM*, TDP1 cell noCPT -25.4%, TDP1 inh -0.5%, TDP1 cell CPT -28.7% and VP16 counter 5.62µM*.
Screening C(=C\c1ccccc1)/C=N/Nc1nc(N2CCOCC2)nc(N2CCOCC2)n1 returned RORgamma inh -2.3%, TDP1 cell noCPT inconclusive, TDP1 inh 1.0%, TDP1 cell CPT -11.0% and VP16 counter -2.0%.
Cc1cc(S(=O)(=O)N2CCOCC2)ccc1OCC(=O)Nc1ccccc1F was read as RORgamma inh -28.0%, TDP1 cell noCPT 14.6%, TDP1 cell CPT 2.3% and VP16 counter -1.3%.
COC(=O)Cn1c2[n+](c3ccccc31)CC(O)CS2 (configuration not stated) was read as RORgamma inh 1.9%, TDP1 cell noCPT 7.3%, TDP1 inh 1.1%, TDP1 cell CPT -0.6% and VP16 counter -3.2%.
`CCOC(=O)[C@@H]1[C@H]2COc3ccc(Br)cc3[C@@H]2N2C(=O)N(c3ccc(C(F)(F)F)cc3)C(=O)[C@@]12C` gave RORgamma inh -21.6%, TDP1 cell noCPT 23.1µM*, TDP1 cell CPT 20.6µM* and VP16 counter -1.0%.
`Cc1ccc(C(=O)NCC(=O)NCc2cc(=O)n(C)c(=O)n2C)cc1C` gave RORgamma inh -1.5%, TDP1 cell noCPT 19.8%, TDP1 inh 1.4%, TDP1 cell CPT -1.4% and VP16 counter -0.3%.
CC(C)c1ccc(S(=O)(=O)N2CCN(C(C)C(=O)Nc3ccccc3-c3ccccc3)CC2)cc1 (configuration not stated) was read as RORgamma inh -5.9%, TDP1 cell noCPT inconclusive, TDP1 inh 5.6%, TDP1 cell CPT 18.4µM* and VP16 counter -1.7%.
`CC(Sc1nc2ccccc2s1)C(=O)Nc1nnc(C(C)C)s1` (configuration not stated) gave RORgamma inh 2.82µM*, TDP1 cell noCPT inconclusive, TDP1 inh 1.1%, TDP1 cell CPT -12.8% and VP16 counter inconclusive.
`COc1cccc(/C=N/NC(=S)NCCc2ccccc2)c1OC` gave RORgamma inh 11.2µM*, TDP1 cell noCPT -1.1%, TDP1 cell CPT inconclusive and VP16 counter inconclusive.
O=C(Cn1c(=O)oc2cc(S(=O)(=O)NCc3ccccc3)ccc21)NCc1ccccc1Cl was read as TDP1 cell noCPT 9.2µM*, TDP1 inh 0.9% and TDP1 cell CPT 7.31µM*.
`Cc1cc(CN(C)C(=O)C2CCC(=O)N(CCc3ccccc3)C2)n[nH]1` (configuration not stated) gave RORgamma inh 4.2%, TDP1 cell noCPT -21.3%, TDP1 inh 1.3%, TDP1 cell CPT 1.2% and VP16 counter 2.2%.
For Cc1ccc(C(=O)N/N=C\c2cc3c(cc2Br)OCO3)cn1 the results were RORgamma inh -0.3%, TDP1 cell noCPT -10.7%, TDP1 inh -13.4%, TDP1 cell CPT 4.0% and VP16 counter -2.3%.
`O=C(NNc1cccc(Cl)c1)c1cccnc1Oc1ccccc1` gave RORgamma inh 9.1%, TDP1 cell noCPT -10.9%, TDP1 inh 7.1%, TDP1 cell CPT 1.2% and VP16 counter -7.5%.
`O=C(Nc1nc2ccc(F)cc2s1)c1ccccn1` gave RORgamma inh 0.708µM*, TDP1 cell noCPT 0.517µM*, TDP1 inh 9.2%, TDP1 cell CPT 0.651µM* and VP16 counter 1.58µM*.
`CC1(C)c2ccccc2C(=O)c2ccccc21` gave TDP1 cell noCPT inconclusive and TDP1 cell CPT -29.7%.
`O=C(O)c1c(Cl)c(Cl)c(Cl)c(Cl)c1-c1c2cc(I)c(=O)c(I)c-2oc2c(I)c(O)c(I)cc12` gave RORgamma inh 14.1µM*, TDP1 cell noCPT 15µM*, TDP1 inh 28.5%, TDP1 cell CPT inconclusive and VP16 counter inconclusive.
For COc1ccc(/C(C#N)=C/c2c(-c3ccc(Cl)cc3)nc3c(C)cccn23)cc1 the results were RORgamma inh inconclusive, TDP1 cell noCPT 18.4µM*, TDP1 inh -3.2%, TDP1 cell CPT inconclusive and VP16 counter 1.3%.
For Cc1nn(C)cc1CN(C)C(=O)c1cc(-c2ccccc2)nc2ccc(Br)cc12 the results were RORgamma inh -0.3%, TDP1 cell noCPT 14.6µM*, TDP1 inh 2.7%, TDP1 cell CPT 16.4µM* and VP16 counter 4.1%.
For CCC1(C)CC(CC(=O)O)(c2ccccc2OC)CCO1 (configuration not stated) the results were RORgamma inh -13.2%, TDP1 cell noCPT 0.7%, TDP1 inh 1.9%, TDP1 cell CPT 10.9% and VP16 counter -3.2%.
For CC(C)Oc1ccc(CNC(=O)C2CCN(c3nc4ccccc4nc3C(F)(F)F)CC2)cc1 the results were TDP1 cell noCPT 5.8µM*, TDP1 inh 0.0% and TDP1 cell CPT 4.11µM*.
`Cn1c(NCc2ccccc2F)nc2cc(-c3ccccc3)sc2c1=O` gave TDP1 cell noCPT 20.6µM* and TDP1 cell CPT 18.4µM*.
For CC1(C)Cc2c(sc3nc(SCC(=O)O)nc(N)c23)CO1 the results were RORgamma inh -21.2%, TDP1 cell noCPT -8.1%, TDP1 cell CPT 12.9% and VP16 counter 1.8%.
`COc1ccc(N2CCN(CCC(N)=O)CC2)cc1` gave RORgamma inh -12.6%, TDP1 cell noCPT -1.9%, TDP1 inh 1.5%, TDP1 cell CPT 2.3% and VP16 counter -0.9%.
Screening COc1cc(-c2noc(-c3ccc(NCCc4ccccc4)c([N+](=O)[O-])c3)n2)cc(OC)c1OC returned TDP1 cell noCPT 4.11µM*, TDP1 inh 0.0% and TDP1 cell CPT 5.17µM*.
S=C(NCCc1ccccc1)N1CCN(C2CCCCC2)CC1 was read as RORgamma inh -14.5%, TDP1 cell noCPT inconclusive, TDP1 inh 5.5%, TDP1 cell CPT inconclusive and VP16 counter 5.6%.
`S=c1[nH]c(-c2ccccc2)cn1-c1ccccc1` gave RORgamma inh 10µM*, TDP1 cell noCPT 2.7%, TDP1 cell CPT 7.8% and VP16 counter 10µM*.
CC(C)N(C(=O)COC(=O)c1cccc(S(=O)(=O)N2CC3(C)CC2CC(C)(C)C3)c1)C(C)C (configuration not stated) was read as TDP1 cell noCPT inconclusive, TDP1 inh 2.3% and TDP1 cell CPT 23.1µM*.

Source: PubChem BioAssay
